# Data: PubChem BioAssay (NCI)
# Compounds without any hit were thinned out: in the full panel of roughly 83,000, 20% have a hit.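 Values shown are percent growth following 48 h exposure of cells in 96-well plates to a single concentration of compound; below 10 was considered active.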 Values without a mark were called inactive. Activity calls are given as the source filed them.
# Tested on: HL-60(TB) leukemia
# Test: NCI-60 one-dose screen, 48 h (100 = growth as untreated, 0 = no growth, -100 = all killed)
# Settings: 10 µM unless noted
row,Compound,growth
1,Cc1ccc(S(=O)(=O)Nc2cccc3[nH]c(C(F)(F)F)nc23)cc1,0.648% (active)
2,CC(=O)NC1(C(=O)O)CCCC1,101%
3,CN(CC(=O)N(Cc1ccc(C2CCCCC2)cc1)c1ccc(C(=O)O)cc1)S(=O)(=O)c1c(F)c(F)c(F)c(F)c1F,-28.6% (active)
4,N#CSCc1ccc(CSC#N)c(Cl)c1,23%
5,Nc1cc(F)ccc1[N+](=O)[O-],115%
6,CCOC(=O)N1C/C(=C/c2ccc(Cl)cc2)C(=O)/C(=C/c2ccc(Cl)cc2)C1,61.5%
7,COc1cc(C2=NN(C(C)=O)C(c3ccc(N(C)C)cc3)C2)cc(OC)c1OC (stereo not given),89.6%
8,CCC(C)(c1ccc(O)c(C)c1)c1ccc(O)c(C)c1,128%
9,O=C(N/N=C\c1c(O)ccc2ccccc12)C1CC1,1.22% (active)
10,Oc1c(Cl)cc(Cl)c2ccc(CN3CCNCC3)nc12,44.1%
11,O=C(/C=C/c1ccccc1)n1c(-c2ccccc2)nc2ccccc21,101%
12,Cc1ccc(NC(=O)c2ccc(CN3CCN(C)CC3)cc2)cc1Nc1nc(-c2cccnc2)cs1,57.9%
13,Clc1cccc(Nc2nc(Nc3cnc4ccccc4c3)c3[nH]cnc3n2)c1,121%
14,Cc1ccnc2c(OCc3ccccc3)cccc12,111%
15,Cc1cn(-c2cc(NC(=O)c3cncc(C#Cc4c(N)ncc5ccc(F)cc45)c3)cc(C(F)(F)F)c2)cn1,9.54% (active)
16,Cc1ccc(S(=O)(=O)c2ccc3[nH]c(=O)[nH]c(=O)c3c2)cc1,89.3%
17,CCc1nnc(NC(=O)c2ccoc2COc2ccccc2)s1,19.3%
18,COCCc1n(Cc2ccc3ccccc3c2)c2ccccc2[n+]1Cc1ccc2ccccc2c1,-62.4% (active)
19,CN(C)CCCC(C#N)c1ccccc1 (stereo not given),118%
20,O=C(Oc1ccccc1Cl)c1ccc(Cl)cc1Cl,106%

row,Compound,growth
1,COc1ccc(C(=O)COc2ccc(/C=C3\Oc4ccc(OC)cc4C3=O)cc2)cc1,94.1%
2,CN(C)c1nc(-c2cccs2)n2nc(-c3ccc(Cl)cc3)cc2n1,87.8%
3,CCN=C1C=CC(=C(c2ccc(N)cc2)c2ccc(N(CC)CC)c(C)c2)C=C1,-11% (active)
4,O=C(NCCNc1nccc(-c2c(-c3cccc(O)c3)nc3sccn23)n1)c1ccccc1O,59.8%
5,CCCN1CN2C(=O)N3CN(CCC)CN4C(=S)N(C1)C2C34 (stereo not given),95%
6,Cc1ccc(-c2nc(C(Cl)Cl)nc3cc(C)nn23)cc1,-1.36% (active)
7,Nc1ncc(-c2ccc3ncnc(Nc4cncc(Cl)c4)c3c2)cn1,92.5%
8,COc1ccc(OC)c(N(CCN2C(=O)c3ccccc3C2=O)C(=O)CCl)c1,-63.3% (active)
9,CCC(=O)Oc1ccc(/C(=C(\C)c2ccccc2)c2ccc(OCCN(CC)CC)cc2)cc1,45.1%
10,COc1cc(C2CC(=O)Nc3n[nH]c(-c4ccccc4)c32)cc(OC)c1OC (stereo not given),39.1%
11,N=C(N)c1ccc(-c2ccc(-c3cccs3)s2)cc1F,-47.8% (active)
12,O=C(NCc1cccnc1)c1cc(-c2csc3c(=O)cc(N4CCOCC4)oc23)cc2c1OCCO2,-35.1% (active)
13,c1ccc(COc2ccc(Nc3ncnc4c3cnn4-c3ccccc3)cc2)cc1,99.8%
14,O=S(=O)(NCCCNc1nccc(-c2c(-c3cccc(F)c3)nc3occn23)n1)c1cccc2ccccc12,-26.8% (active)
15,COc1ccc2nc3cc(Cl)ccc3c(N3CCN(c4ccnc(Nc5ccc(F)cc5)n4)CC3)c2c1,52.5%
16,COc1ccc(-c2cc(-c3ccc(Nc4nc(Nc5ccccc5)nc(Nc5ccc(Cl)cc5)n4)cc3)nc(N)c2C#N)cc1,33.1%
17,c1ccc2nc(Cn3c[n+](Cc4ccc5ccccc5n4)c4ccccc43)ccc2c1,-40.1% (active)
18,COc1ccccc1CNCCN1C(=O)c2ccc3c4c(ccc(c24)C1=O)C(=O)N(CCNCc1ccccc1OC)C3=O,-71.8% (active)
19,O=C(CCCN1CCC(O)(c2ccc(Br)cc2)CC1)c1ccc(F)cc1,72.5%
20,O=[N+]([O-])c1ccc(-c2cn(-c3ccccc3)c(-c3ccccc3)n2)cc1,87%
